Screen size: about 310,000 compounds; about 1,400 (0.45%) were called active.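 Rule for the calls: active = B-score, a plate-corrected calcium signal, over three deviations above library mean, with baseline fluorescence within five deviations of library mean; inactive = the rest.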 Shown is part of a subset that was picked to be rich in actives.
Target: Regulator of G-protein signaling 4 (Homo sapiens) (UniProt P49798)
Experiment: RGS4 inhibitors, primary screen, cell-based, HEK293 M3R inducible RGS4, calcium flux (AID 463165);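 note: RGS4 expression induced by doxycycline in cells with stable M3 receptor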;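 for B-score: B-score is computed from the integrated fluorescence ratio over baseline after carbachol; higher B-score means a larger calcium signal and so more RGS4 inhibition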
Details: Fluo-4 calcium flux, at 10 µM, triggered by carbachol at its EC20; stronger effect = higher value

Chain of Regulator of G-protein signaling 4 (Homo sapiens) (P49798 whole entry, looked up): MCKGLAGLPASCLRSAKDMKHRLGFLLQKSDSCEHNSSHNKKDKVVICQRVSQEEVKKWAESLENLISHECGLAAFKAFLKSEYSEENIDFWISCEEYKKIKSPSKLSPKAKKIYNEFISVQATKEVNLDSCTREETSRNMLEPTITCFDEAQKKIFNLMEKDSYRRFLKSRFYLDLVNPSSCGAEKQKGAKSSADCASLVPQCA

| SMILES | B-score |
| --- | --- |
| O=C1NCC(=O)N(Cc2ccccc2)/C1=C/c1ccccc1 | inactive |
| CCCCCCCNC(=O)C1(CC2CC(c3cccc(Br)c3)=NO2)CCN(C(=O)c2cc(OCC)c(OCC)c(OCC)c2)CC1 (stereo not drawn) | inactive |
| COc1cccc(NC(C)=[N+](C)CCNS(=O)(=O)c2ccc(Cl)cc2)c1 | inactive |
| COc1ccc(C(C[N+](=O)[O-])n2nc(C)cc2C)cc1 (stereo not drawn) | 5.35 (active) |
| Oc1ccc(Br)cc1C=Nc1ccc2[nH]ncc2c1 | inactive |
| Cc1nn2c(=O)cc(COC(=O)c3ccc(NC(=O)C(C)(C)C)cc3)nc2s1 | 17.9 (active) |
| NS(=O)(=O)c1ccc(CCNC(=O)c2ccc([N+](=O)[O-])cc2[N+](=O)[O-])cc1 | inactive |
| COc1ccc(C)cc1NC(=O)CSc1nnc2ccc(-c3ccccn3)nn12 | inactive |
| OCCCC1CCCCN1Cc1nc(Cc2ccccc2Cl)no1 (stereo not drawn) | inactive |
| O=C(Nc1ccccc1Cl)c1ccccc1S(=O)(=O)c1ccccc1[N+](=O)[O-] | inactive |
| O=C(O)c1cccc(S(=O)(=O)Nc2ccc(O)cc2Sc2nc3ccccc3s2)c1 | inactive |
| CONc1nc2nonc2nc1NOC | inactive |
| CCN(CC)S(=O)(=O)c1ccc(N2CC(C(=O)NCc3cccnc3)CC2=O)cc1 (stereo not drawn) | inactive |
| CCc1nnc(NS(=O)(=O)c2ccc(N=Cc3c(C)[nH]n(-c4ccc(C)cc4)c3=O)cc2)s1 | 5.86 (active) |
| CCCCN1C(=O)C(C)=C(C)C1OCCc1ccc(OC)c(OC)c1 (stereo not drawn) | inactive |
| O=C(/C=C/c1cccc([N+](=O)[O-])c1)N1CCN(Cc2ccccc2)CC1 | inactive |
| O=C(OCc1cc(Cl)ccc1OC(F)F)c1cccnc1 | inactive |
| COC(=O)Cn1cc(/C=C/[N+](=O)[O-])c2ccccc21 | 14.7 (active) |
| COc1ccccc1C1C(C#N)=C(N)Oc2c1c(-c1ccccc1)nn2-c1ccccc1 (stereo not drawn) | 8.32 (active) |
| CCCCOC(=O)CNc1nnc(SCC(=O)OCC)[nH]c1=O | 26.4 (active) |
| O=C(CN1CCN(S(=O)(=O)c2ccc3ccccc3c2)CC1)NC(=O)NC1CCCCC1 | inactive |
| COc1cc(/C=C2/C(=O)NN(c3cccc(Cl)c3)C2=O)cc(Br)c1O | 5.61 (active) |
| Cc1cc2c(c(=O)n1C)C(C(C)C)C(C#N)=C(N)O2 (stereo not drawn) | inactive |
| COc1cc2c(cc1OC)C(/C=C/c1ccco1)=NCC2 | inactive |
| COc1cccc(Nc2nc(N)c([N+](=O)[O-])c(NCc3ccco3)n2)c1 | inactive |
| CC(=O)C1C(c2cccc(Oc3ccccc3)c2)NC(=O)NC1(O)C(F)(F)F (stereo not drawn) | inactive |

| SMILES | B-score |
| --- | --- |
| O=C(CSCc1ccccc1)Nc1ccccc1 | inactive |
| COc1ccc(CC(NC(C)=O)C(=O)NC2CCN(C(=O)Nc3ccc(C#N)cc3)CC2)cc1OC (stereo not drawn) | inactive |
| Cc1cc(C)nc(SCC(=O)c2ccc(Cl)cc2)n1 | inactive |
| COC(=O)N/N=C/c1cn(CCCOc2ccc(C)cc2)c2ccccc12 | inactive |
| Nc1ccccc1SCc1cc([N+](=O)[O-])cc2c1OCOC2 | inactive |
| O=C(/C=C/c1ccc(Cl)cc1Cl)c1cccnc1 | inactive |
| CCOc1ccc(NC(=S)NC(=O)/C=C/c2ccc(OC)cc2)c([N+](=O)[O-])c1 | inactive |
| COc1ccc(Nc2ccc([N+](=O)[O-])cn2)cn1 | inactive |
| CC(C)(C)OC(=O)CNC(=O)c1[nH]cnc1C(=O)N[C@@H](Cc1ccccc1)C(=O)OCc1ccccc1 | inactive |
| COc1ccc(C(F)(F)F)cc1N/C=C\c1nnnn1-c1ccc(C)cc1 | inactive |
| COc1cc(/C=C2/C(=O)ON=C2C)ccc1OCc1cccc(F)c1 | inactive |
| CC(=O)NCC(O)c1ccc([N+](=O)[O-])cc1 (stereo not drawn) | inactive |
| O=C(NCc1cccs1)c1ccc(CS(=O)Cc2ccccc2Cl)o1 (stereo not drawn) | inactive |
| CC(C)(C)Oc1ccccc1Nc1nc(NCCO)nc(N2CCCC2)n1 | inactive |
| COc1ccc(CNS(=O)(=O)c2ccc(-c3cnc(C4CC4)o3)cc2)cc1 | inactive |
| CC(C)(CNC(=O)c1cc(=O)[nH]c2ccccc12)N1CCOCC1 | inactive |
| Cc1c(NC(=O)c2cc(-c3ccc(Br)cc3)on2)c(=O)n(-c2ccccc2)n1C | inactive |
| COc1ccc2oc(C(=O)OCC(=O)N(CC(C)C)c3c(N)n(Cc4ccccc4)c(=O)[nH]c3=O)c(C)c2c1 | inactive |
| CC(=O)c1cccc(NC(=O)C2CCCN2S(=O)(=O)c2cccc3nsnc23)c1 (stereo not drawn) | inactive |
| O=C1/C(=C\c2cccnc2)CN(Cc2ccccc2)C/C1=C\c1cccnc1 | 20.8 (active) |
| CC1CCCCC1NC(=O)c1cc(=O)[nH]c2ccccc12 (stereo not drawn) | inactive |
| COc1ccccc1-n1c(-c2cc(-c3ccco3)[nH]n2)n[nH]c1=S | inactive |
| CCC(c1nnnn1Cc1ccccc1)N(Cc1cc2cc(OC)ccc2[nH]c1=O)CC1CCCO1 (stereo not drawn) | inactive |
| COC(=O)c1sccc1NN1C(=O)c2ccccc2C1=O | inactive |
| O=C(Nc1ccccc1)C1CCN(C(=O)c2ccc(Br)cc2)CC1 | inactive |
| CCc1ccc2oc(-c3ccc(N)cc3)nc2c1 | 10.6 (active) |

| SMILES | B-score |
| --- | --- |
| O=C1CCCN1CCCNC(=S)Nc1ccc(F)c(Cl)c1 | inactive |
| COc1cc2c(cc1O)C(SC)=NC(C)(C)C2 | 15.1 (active) |
| O=C(Cn1ccc2cc(S(=O)(=O)N3CCCC3)ccc21)NCc1ccccc1 | inactive |
| CCOc1ccc(CNC(=O)CCC(=O)N2CCSc3ccccc32)cc1 | inactive |
| Cc1ccc(/C=C2\CCn3c2nc2cc(C(=O)O)ccc2c3=O)c(C)c1 | 6.23 (active) |
| Cc1cccc(C)c1-n1c(C)cc(/C=C2\C(=O)NN(c3ccccc3)C2=O)c1C | inactive |
| COc1ccc(-c2csc(NC(=O)COC(=O)c3ccc(Br)o3)n2)cc1 | inactive |
| CCOC(=O)c1ccc(NC(=O)c2cccnc2)cc1 | inactive |
| Cc1ccc(/C=N/NC(=O)CSc2ccccn2)o1 | inactive |
| O=C1NN(c2ccccc2)C(=O)/C1=C/c1ccc(-c2cccc(C(=O)O)c2)o1 | inactive |
| COc1ccc(C2C(C#N)=C(/N=C/N3CCOCC3)OC3=C2C(=O)CC(C)(C)C3)cc1OC (stereo not drawn) | inactive |
| O=C(NCc1ccc(F)cc1)C1CCC(CNc2c(N3CCOCC3)c(=O)c2=O)CC1 (stereo not drawn) | inactive |
| Nc1cccc(-c2cc(-c3ccccc3)nc(-c3cccc(N)c3)n2)c1 | 5.75 (active) |
| O=C(/C=C/c1ccc(N2CCOCC2)cc1)c1ccccc1 | inactive |
| O=C(O)CCC(=O)N(Cc1ccccc1)Cc1ccccc1 | inactive |
| O=C(Nc1ccc(F)cc1)N1CCCC(c2nc3c(nnn3Cc3ccccc3Cl)c(=O)[nH]2)C1 (stereo not drawn) | inactive |
| CC(C)c1nc(SCC(=O)Nc2cccc(C(=O)O)c2)c2c3c(sc2n1)CCCC3 | 5.64 (active) |
| Cc1ccc(Sc2cc(N3CCOCC3)nc(-c3ccccc3)n2)cc1 | 8.43 (active) |
| CN(CC1CCCN(CCc2cccc(C(F)(F)F)c2)C1)C(=O)c1ccc2nc[nH]c2c1 (stereo not drawn) | inactive |
| CC1(C)Cc2c(C#N)c(SCc3nc4ccccc4[nH]3)nc(N3CCOCC3)c2CO1 | inactive |
| COc1cc2c(cc1OC)C(Nc1ccc(S(N)(=O)=O)cc1)=NC(C)(C)C2 | inactive |
| Cc1nn(Cc2ccccc2)c2c1C(c1ccccc1)C(C#N)=C(N)O2 (stereo not drawn) | inactive |
| C=CCNc1nc(N)c([N+](=O)[O-])c(NC2CCCCC2)n1 | 7.68 (active) |
| CC(C)Cc1nc(Nc2ccc(S(=O)(=O)N3CCCC3)cc2)c2nnn(Cc3ccccc3)c2n1 | 4.81 (active) |
| COCCNC(=O)CSc1nc2c(n1-c1ccccc1)CCCC2 | inactive |
| COc1cc(/C=N/O)cc(Br)c1OCc1cccc(Cl)c1 | inactive |
